# Experimental data reported in PubChem BioAssay.
# Active and inactive are the calls of the source.
# What was measured:
# [1] = target: Albumin (Bos taurus) (UniProt P02769); experiment: bovine serum albumin binders on microarray, profiling panel, artefact control for SMM control protein annotation, biochemical, small-molecule microarray, Alexa647 label, 635/667 nm fluorescence (AID 1118); conditions: BSA-A647 binding, fluorescence 635 nm, higher = more signal;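 note: score merges 667 nm emission intensity and signal-to-noise per printed compound spot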
# Albumin (Bos taurus), sequence (P02769 whole entry, looked up): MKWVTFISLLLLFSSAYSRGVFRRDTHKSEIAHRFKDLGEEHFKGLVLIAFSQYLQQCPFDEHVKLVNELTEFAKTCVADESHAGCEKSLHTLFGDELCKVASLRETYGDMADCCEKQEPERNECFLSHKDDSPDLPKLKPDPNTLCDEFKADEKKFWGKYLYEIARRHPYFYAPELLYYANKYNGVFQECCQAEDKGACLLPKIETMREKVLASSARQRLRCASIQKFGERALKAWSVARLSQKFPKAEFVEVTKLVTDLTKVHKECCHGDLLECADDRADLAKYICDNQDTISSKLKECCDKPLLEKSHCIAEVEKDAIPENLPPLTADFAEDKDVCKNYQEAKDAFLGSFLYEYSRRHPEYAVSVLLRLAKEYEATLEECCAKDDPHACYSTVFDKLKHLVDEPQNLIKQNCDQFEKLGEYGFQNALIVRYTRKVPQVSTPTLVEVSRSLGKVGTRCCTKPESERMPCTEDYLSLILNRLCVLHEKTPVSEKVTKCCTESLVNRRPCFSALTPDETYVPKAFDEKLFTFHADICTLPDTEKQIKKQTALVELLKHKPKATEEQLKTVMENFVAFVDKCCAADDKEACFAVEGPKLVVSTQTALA
# [2] = small-molecule microarray binders of probe aXIP, primary screen, biochemical, NeuroSMM set, 635/667 nm fluorescence (AID 1119); conditions: higher = more signal, called active from +8 up or from −8 down;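 note: probe is the protein aXip251-270 applied at 1 µg/mL to compound-printed slides; binding of probe to printed compounds measured as 667 nm fluorescence plus signal to noise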
# [3] = small-molecule binders of probe aNOTCH3, primary screen, biochemical, small-molecule microarray, 635/667 nm fluorescence (AID 1120); conditions: higher = more signal;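 note: probe is a biotin-tagged antibody raised against NOTCH3 rather than NOTCH3 protein; score merges spot fluorescence near 667 nm with spot signal to noise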
# [4] = small-molecule binders of probe aNOTCH2, primary screen, biochemical, small-molecule microarray, 635/667 nm fluorescence (AID 1121); conditions: higher = more signal;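 note: score merges feature fluorescence read at 667 nm with its signal to noise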
# [5] = target: Carbonic anhydrase 2 (Homo sapiens) (UniProt P00918); experiment: CAII small-molecule binders, profiling panel, biochemical, small-molecule microarray, Alexa647-labelled CAII (AID 1122); conditions: CAII-A647 binding fluorescence, higher = more signal
# [6] = COS7 lysate on small-molecule microarray, probe aHis, 635 nm (AID 1123); conditions: COS7 cell lysate, fluorescence, higher = more signal;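 note: z-score combines 667nm fluorescence intensity with signal-to-noise per printed compound spot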
# [7] = compound binding in COS7 lysate, probe aLAP1, primary screen, cell lysate, small-molecule microarray (AID 1124); conditions: probe aLAP1, fluorescence, higher = more signal;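 note: lysate comes from COS7 cells expressing LAP1 and is applied at 0.3 µg/mL; score merges spot fluorescence near 667 nm with signal-to-noise over triplicate slides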
# [8] = test system: Sam68 (KHDRBS1); experiment: Sam68 small-molecule binders, primary screen, biochemical, small-molecule microarray, 635 nm fluorescence (AID 1125); conditions: small-molecule microarray binding, higher = more signal;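 note: score merges 667 nm channel intensity with signal to noise over triplicate slides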
# [9] = test system: Chordin-like protein 2 (CHRDL2); experiment: CHRDL2 small-molecule binders, primary screen, biochemical, small-molecule microarray, 635 nm fluorescence (AID 1126); conditions: small-molecule microarray binding, fluorescence 635 nm; higher = more signal;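 note: printed compound slides probed with Chrdl2 protein at 4 µg/mL for 1 h at 4 C; score merges 667 nm emission intensity with signal to noise over three replicate slides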
# [10] = target: Concanavalin-A (Canavalia ensiformis) (UniProt P02866); experiment: ConA small-molecule binders, primary screen, artefact control for SMM control protein annotation, biochemical, small-molecule microarray, Alexa647 label, 635 nm (AID 1127); conditions: ConA-A647 binding fluorescence, higher = more signal;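 note: z combines 667 nm emission intensity with signal-to-noise across three replicate slides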
# Concanavalin-A (Canavalia ensiformis), sequence (P02866 whole entry, looked up): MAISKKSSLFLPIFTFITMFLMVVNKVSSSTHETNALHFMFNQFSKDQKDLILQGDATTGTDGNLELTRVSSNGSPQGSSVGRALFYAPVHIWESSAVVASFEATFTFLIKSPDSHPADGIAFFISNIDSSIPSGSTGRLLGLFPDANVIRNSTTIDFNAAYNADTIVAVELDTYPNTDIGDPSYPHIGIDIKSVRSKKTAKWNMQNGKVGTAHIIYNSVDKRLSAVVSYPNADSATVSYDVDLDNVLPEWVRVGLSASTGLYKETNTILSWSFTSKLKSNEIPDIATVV
# [11] = anti-His antibody binders, primary screen, artefact control for SMM control protein annotation, biochemical, small-molecule microarray, 635 nm fluorescence (AID 1128); conditions: anti-His Alexa647 antibody binding, higher = more signal;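 note: score merges feature fluorescence with signal-to-noise for each printed compound spot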
# [12] = test system: Human papillomavirus type 1a E7 protein (residues 1-88); experiment: HPV1a E7 small-molecule binders, primary screen, biochemical, small-molecule microarray, residues 1-88, 635 nm (AID 1129); conditions: small-molecule microarray binding, fluorescence 635 nm; higher = more signal
# [13] = target: Focal adhesion kinase 1 (Homo sapiens) (UniProt Q05397); experiment: small-molecule microarray binders of FAK, primary screen, biochemical, 635/667 nm fluorescence, BSA, DTT (AID 1130); conditions: PTK2 binding, 635 nm fluorescence, higher = more signal;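 note: composite of spot emission at 667 nm and signal to noise over triplicate slides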
# Focal adhesion kinase 1 (Homo sapiens), sequence (Q05397 whole entry, looked up): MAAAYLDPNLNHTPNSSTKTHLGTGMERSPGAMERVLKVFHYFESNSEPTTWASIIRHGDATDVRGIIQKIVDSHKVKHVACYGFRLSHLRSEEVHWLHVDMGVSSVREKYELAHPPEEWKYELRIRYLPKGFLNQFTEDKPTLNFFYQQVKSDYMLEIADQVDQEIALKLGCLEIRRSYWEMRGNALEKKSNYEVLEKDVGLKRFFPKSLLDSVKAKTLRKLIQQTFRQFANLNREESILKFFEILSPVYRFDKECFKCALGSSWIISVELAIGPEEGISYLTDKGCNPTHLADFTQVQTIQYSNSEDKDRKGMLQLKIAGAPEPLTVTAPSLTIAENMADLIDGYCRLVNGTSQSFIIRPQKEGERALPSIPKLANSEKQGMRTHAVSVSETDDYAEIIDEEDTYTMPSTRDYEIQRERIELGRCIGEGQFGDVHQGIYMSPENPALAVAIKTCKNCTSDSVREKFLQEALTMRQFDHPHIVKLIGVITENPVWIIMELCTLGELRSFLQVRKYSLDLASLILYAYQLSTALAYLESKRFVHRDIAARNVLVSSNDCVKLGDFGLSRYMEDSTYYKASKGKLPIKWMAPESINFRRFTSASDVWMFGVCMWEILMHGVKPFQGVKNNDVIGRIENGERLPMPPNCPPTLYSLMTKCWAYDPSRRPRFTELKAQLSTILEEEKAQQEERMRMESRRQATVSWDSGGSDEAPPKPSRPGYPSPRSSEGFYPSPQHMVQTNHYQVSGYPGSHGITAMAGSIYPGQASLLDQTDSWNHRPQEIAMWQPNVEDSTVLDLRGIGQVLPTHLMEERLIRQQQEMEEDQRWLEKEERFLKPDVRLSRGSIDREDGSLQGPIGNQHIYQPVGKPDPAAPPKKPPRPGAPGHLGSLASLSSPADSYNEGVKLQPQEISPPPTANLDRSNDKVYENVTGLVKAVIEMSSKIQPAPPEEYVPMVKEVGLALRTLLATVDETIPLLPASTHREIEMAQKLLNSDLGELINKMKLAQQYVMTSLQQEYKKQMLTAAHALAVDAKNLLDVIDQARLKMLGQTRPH
# [14] = test system: Fibrinogen (Alexa647-labelled); experiment: fibrinogen binders on compound microarrays, profiling panel, artefact control for SMM control-protein annotation, biochemical, small-molecule microarray, 635/667 nm fluorescence (AID 1131); conditions: fibrinogen-A647 binding fluorescence, higher = more signal;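 note: z-score merges 667 nm fluorescence with per-spot signal-to-noise over triplicate slides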
# [15] = target: Follistatin (Homo sapiens) (UniProt P19883); experiment: follistatin binders on small-molecule microarrays, primary screen, biochemical, small-molecule microarray, 635/667 nm fluorescence (AID 1132); conditions: FST binding, 635 nm fluorescence, higher = more signal
# Follistatin (Homo sapiens), sequence (P19883 whole entry, looked up): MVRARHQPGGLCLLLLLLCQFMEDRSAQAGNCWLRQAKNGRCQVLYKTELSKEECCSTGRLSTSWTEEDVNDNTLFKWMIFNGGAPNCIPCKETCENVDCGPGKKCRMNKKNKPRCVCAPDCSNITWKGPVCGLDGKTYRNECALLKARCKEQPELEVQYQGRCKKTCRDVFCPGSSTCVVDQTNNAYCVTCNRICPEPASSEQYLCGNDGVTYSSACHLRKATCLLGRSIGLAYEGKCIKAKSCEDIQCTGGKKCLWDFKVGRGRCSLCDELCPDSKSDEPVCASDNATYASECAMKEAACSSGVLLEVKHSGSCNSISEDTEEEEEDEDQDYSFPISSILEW
# [16] = target: Fibroblast growth factor 2 (Homo sapiens) (UniProt P09038); experiment: FGF2 binders on small-molecule microarrays, primary screen, biochemical, small-molecule microarray, 635/667 nm fluorescence (AID 1133); conditions: small-molecule microarray binding, FGF2, fluorescence 635/667; higher = more signal
# Fibroblast growth factor 2 (Homo sapiens), sequence (P09038 whole entry, looked up): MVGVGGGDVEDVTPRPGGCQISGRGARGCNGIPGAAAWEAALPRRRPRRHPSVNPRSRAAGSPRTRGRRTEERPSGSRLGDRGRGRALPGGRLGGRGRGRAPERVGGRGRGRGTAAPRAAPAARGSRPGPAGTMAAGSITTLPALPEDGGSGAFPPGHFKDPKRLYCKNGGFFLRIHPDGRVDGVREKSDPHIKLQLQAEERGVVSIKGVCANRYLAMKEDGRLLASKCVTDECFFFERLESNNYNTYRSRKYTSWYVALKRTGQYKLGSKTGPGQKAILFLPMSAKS
# [17] = mitochondrial membrane potential change in A549 cells, profiling panel, cell-based, JC-1 fluorescence, basal, 24 h, 100 nL (AID 1138); conditions: higher = more signal;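 note: A549 lung adenocarcinoma cells under basal conditions with no added stimulus; test concentration not given here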
# [18] = test system: Lefty1; experiment: Lefty1 binders on small-molecule microarrays, primary screen, biochemical, small-molecule microarray, 635/667 nm fluorescence (AID 1139); conditions: small-molecule microarray binding, fluorescence 635/667; higher = more signal
# [19] = test system: wheat germ agglutinin (Triticum aestivum), Alexa647-labelled; experiment: wheat germ agglutinin binders on compound microarrays, profiling panel, artefact control for SMM control-protein annotation, biochemical, small-molecule microarray, 635/667 nm fluorescence (AID 1140); conditions: WGA-A647 binding, 635 nm fluorescence, higher = more signal;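 note: score merges 667 nm feature emission with signal to noise over triplicate slides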
# [20] = target: Luciferin 4-monooxygenase (Photinus pyralis) (UniProt P08659); experiment: firefly luciferase enzyme inhibitors, primary screen, biochemical, luminescence, purified enzyme, 2006 set (AID 1141); conditions: SteadyGlo luminescence, 30 min, higher = more signal, called active from +8 up or from −8 down;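 note: cell-free assay with purified firefly luciferase at 100 ng per well in PBS; test concentration not given here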
# Luciferin 4-monooxygenase (Photinus pyralis), sequence (P08659 whole entry, looked up): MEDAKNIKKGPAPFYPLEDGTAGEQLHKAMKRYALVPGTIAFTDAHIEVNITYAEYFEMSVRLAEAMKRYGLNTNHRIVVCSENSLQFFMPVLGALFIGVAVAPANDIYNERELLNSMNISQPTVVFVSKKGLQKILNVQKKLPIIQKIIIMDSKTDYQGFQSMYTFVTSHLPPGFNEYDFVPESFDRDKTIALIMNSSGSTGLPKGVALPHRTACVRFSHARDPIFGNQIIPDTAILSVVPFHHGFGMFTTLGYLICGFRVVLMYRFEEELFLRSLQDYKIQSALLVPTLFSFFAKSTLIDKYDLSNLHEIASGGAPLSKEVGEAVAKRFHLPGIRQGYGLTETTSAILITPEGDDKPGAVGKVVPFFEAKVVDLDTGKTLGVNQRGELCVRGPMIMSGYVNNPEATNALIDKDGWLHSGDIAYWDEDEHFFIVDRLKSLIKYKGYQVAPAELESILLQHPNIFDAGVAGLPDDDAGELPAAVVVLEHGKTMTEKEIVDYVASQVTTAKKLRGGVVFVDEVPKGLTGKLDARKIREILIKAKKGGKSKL
SMILES,composite z-score [1],composite Z-score [2],composite z-score [3],composite z-score [4],composite z-score [5],composite z-score [6],composite z-score [7],composite z-score [8],composite z-score [9],composite z-score [10],composite z-score [11],composite z-score [12],composite z-score [13],composite z-score [14],composite z-score [15],composite z-score [16],z-score [17],composite z-score [18],composite z-score [19],z-score [20]
C=CCOC(=O)[C@H]1[C@@H]2C(=O)O[C@@H](c3ccccc3)[C@@H](c3ccccc3)N2[C@@H](c2ccc(OCCOC(=O)[C@@H]3C[C@@H]4C(=O)N[C@@H](CCCCNC(C)=O)C(=O)N4[C@@H]3c3cccc(OCCO)c3)cc2)[C@]12C(=O)Nc1ccccc12,-0.623,1.36 (inactive),0.116,-0.0704,0.501,2.07,0.352,1.29,0.751,1.2,2.81,1.19,0.838,0.276,1.25,1.53,-0.0996,0.581,-0.185,-0.878 (inactive)
CN(C)CCCCNC(=O)[C@H]1C[C@H]2C(=O)NCC(=O)N2[C@H]1c1ccc(O)cc1,-0.411,0.312 (inactive),-0.368,-0.13,0.712,0.0967,-0.537,-0.714,0.367,0.342,0.489,-0.791,-0.424,-0.473,0.481,0.304,-0.124,0.057,1.08,0.836 (inactive)
CCOC(=O)C[C@H]1[C@H](OC(=O)c2ccccc2-c2ccccc2)[C@@H](NC(=O)C2CCCCC2)c2cc(OCCCO)ccc2N1C(=O)c1ccc2ccccc2n1,0.632,0.0805 (inactive),0.0553,-0.037,0.258,0.249,0.358,1.07,0.162,-0.0181,0.316,0.667,0.853,0.593,1.15,0.889,0.309,1.09,0.27,0.595 (inactive)
COCCOC(=O)N1C(=O)[C@@]2(c3ccccc31)[C@H](c1ccc(O)cc1)N1[C@H](c3ccccc3)[C@H](c3ccccc3)OC(=O)[C@H]1[C@@H]2C(=O)N1CCCCCCC1,0.46,4.53 (inactive),1.98,0.851,0.863,3.62,1.18,1.3,1.58,1.14,2.71,1.21,0.791,0.941,1.46,1.74,-1.16,1.72,1.43,0.171 (inactive)
COC(=O)[C@]1(CCC(=O)OC(C)(C)C)N=C(c2ccc(OCCCO)cc2)O[C@@H]1c1ccccc1N=[N+]=[N-],-0.257,0.62 (inactive),-0.122,-0.0618,0.589,1.63,0.254,0.68,-0.444,0.589,0.477,0.993,-0.212,-0.306,1.29,0.626,1.3,-0.0341,0.658,-6.42 (inactive)
NCCCCCCNC(=O)[C@@H]1C[C@@H]2C(=O)N3CCC[C@H]3C(=O)N2[C@@H]1c1cccc(OCCO)c1,0.81,2.71 (inactive),0.113,-0.15,0.709,0.729,1.02,0.462,1.16,1.14,2.14,0.894,0.0676,0.882,0.832,1.16,-0.383,1.24,0.938,-0.268 (inactive)
CN(C)CCCNC(=O)[C@@]1(Cc2ccccc2I)c2ccccc2C(=O)N(C2CCCCC2)[C@H]1c1ccc(CO)cc1,0.33,0.56 (inactive),0.417,0.227,0.443,1.57,0.653,1.31,-0.0713,1.16,0.743,1.2,0.732,1.01,0.872,0.156,-1.42,0.27,1.2,0.371 (inactive)
O=C(NCc1ccccc1)[C@@H]1c2ccccc2C(=O)N(Cc2ccc(OC(F)(F)F)cc2)[C@H]1c1ccc(CO)cc1,0.0192,2.41 (inactive),-0.155,-0.11,0.694,2.29,0.633,0.258,-0.431,-0.278,2.71,0.277,0.442,-0.222,0.616,0.0415,2.79,-0.9,-0.416,-0.828 (inactive)
Cc1ccc(C(C)CC(O)C2C=CC3C(=O)N(C)C(=O)C3N2Nc2ccccc2)o1 (stereo not given),0.264,-0.288 (inactive),0.318,-0.075,0.656,0.614,0.0421,1.3,0.122,0.617,0.298,1.22,0.0621,0.655,0.941,0.482,0.16,0.497,1.15,0.226 (inactive)
O=C1C[C@@](C(=O)NCc2ccccc2)(c2ccc([N+](=O)[O-])cc2)[C@@H](c2ccc(CO)cc2)N1C1CCCCC1,-0.77,1.06 (inactive),0.14,0.0847,0.317,2.89,1.76,1.03,0.575,1.07,1.25,1.15,1.02,0.955,1.12,1.05,0.966,0.294,0.706,-0.238 (inactive)
CCOC(=O)C1=C[C@@H](C(C)(C)C)N(S(=O)(=O)c2ccc(C)cc2)[C@H]1c1ccc(C#N)cc1,0.684,-0.795 (inactive),0.0935,0.0655,0.632,2.72,0.969,1.31,0.582,1.09,1.16,1.23,0.637,0.996,0.599,0.0014,1.53,0.307,1.08,1.82 (inactive)
CC(C)C(CO)N1C(=O)[C@@H]2C3C(=O)OCCC/C=C\[C@H]3OC23C=CCN(Cc2ccccc2)C(=O)[C@@H]13 (stereo not given in full),-1.25,-0.157 (inactive),-0.159,-0.11,0.902,0.708,1.5,-0.173,-1.11,-1.67,-1.18,-0.359,-0.0926,-2.51,-0.908,-0.591,1.21,-0.524,-1.2,-0.59 (inactive)
CN1C(=O)C2C(C1=O)C1C=C(CCCO)C2C(C2CC2)N1Cc1cccc(OC(F)(F)F)c1 (stereo not given),1.04,0.35 (inactive),0.0934,-0.023,0.911,2.55,0.956,1.3,-0.535,0.983,1.37,0.925,1.35,0.0349,-0.0603,-0.862,-0.198,0.0613,1.04,-0.478 (inactive)
COCCCNC(=O)[C@@]1(CCS(=O)(=O)c2ccccc2)COC(c2ccc(OCCCO)cc2)=N1,0.595,0.197 (inactive),0.567,0.0551,0.919,3.36,0.706,1.14,-0.804,0.945,3.75,0.92,0.394,1.02,1.31,0.194,0.206,-0.0951,1.59,-0.0482 (inactive)
C=CCOC(=O)[C@H]1[C@@H]2C(=O)O[C@@H](c3ccccc3)[C@@H](c3ccccc3)N2[C@@H](c2ccc(OCCOC(=O)[C@@H]3C[C@@H]4C(=O)N[C@@H](CCCC[N+](C)(C)C)C(=O)N4[C@@H]3c3ccc(O)cc3)cc2)[C@]12C(=O)Nc1ccc(I)cc12,-0.691,0.61 (inactive),-0.0647,-0.0267,0.572,1.28,0.517,1.29,1.14,1.03,1.08,0.377,0.898,0.4,1.32,1.48,-1.77,1.01,0.422,-2.99 (inactive)
COc1ccc([Si](C)(C)[C@H]2[C@H](CC(=O)N3Cc4ccccc4C[C@H]3CO)O[C@@]3(C(=O)N(c4ccccc4)c4ccccc43)[C@@H]2C)cc1,0.622,0.319 (inactive),0.204,-0.126,0.306,0.994,0.374,1.29,1.22,1.09,1.27,1.19,0.0758,0.96,1.37,1.64,1.78,1.48,0.771,0.16 (inactive)
CC(C)=CCCC(C)=CC(O)C1C=CC2C(=O)NC(=O)C2N1Nc1ccccn1 (stereo not given),0.408,0.992 (inactive),0.254,0.0047,0.725,0.39,0.969,1.25,1.43,0.932,1.97,1.08,-0.097,0.868,1.39,1.7,0.966,1.54,0.73,-1.17 (inactive)
